Measurements as given in PubChem BioAssay.
Unmarked numbers belong to inactive results. The rule behind the calls is not given here.

Biological target: Lethal factor (Bacillus anthracis) (UniProt P15917)
Test: Lethal factor protease inhibitors, Bacillus anthracis, multiplex microsphere cleavage assay, validation set (AID 588461)
Settings: flow cytometry, at 10 µM, stronger effect = higher value

| SMILES | inhibition |
| --- | --- |
| COc1cc(OC)c2c(C)c(Cl)c(=O)oc2c1 | -3.3% |
| Cc1ccc(CN2CCN(CCCc3ccccc3)CC2CCO)cc1 (centres undefined) | -3.4% |
| Cc1ccc(O)c(CCc2ccccc2)n1 | -5.5% |
| CN1/C(=C\C=Nc2ccccc2)C(C)(C)c2ccccc21 | -0.6% |
| CC(=Nc1ccccc1)C1=C(O)CCCC1=O | -5.7% |
| CC(C)Oc1ccc(C(CC(=O)O)c2ccc(F)cc2)cc1 (centres undefined) | 0.9% |
| CNCCc1ccccn1 | -8.2% |
| CC1=CC2(O)OCCN(CCO)C2=CC1=O (centres undefined) | 2.5% |
| COc1ccc(N2C(=O)[C@@H]3Cc4ccccc4CN3C2=O)cc1 | -0.7% |
| CC(C)Oc1ccc2c(=O)c(-c3ccccc3)coc2c1 | 6.8% |
| COc1ccc(N2CCN(C(=S)NCc3ccccc3)CC2)cc1 | 2.2% |
| Cc1c(OCC(F)(F)F)ccnc1CS(=O)c1nc2ccccc2[nH]1 (centres undefined) | -2.4% |
| CC(C)COCC(CN(Cc1ccccc1)c1ccccc1)N1CCCC1 (centres undefined) | -2% |
| CN1CCCC(OC(=O)c2ccc3c(c2)OCCO3)C1 (centres undefined) | -2.2% |
| COC(=O)c1ccc(NC(=O)C23CCC(C)(C(=O)O2)C3(C)C)cc1 (centres undefined) | 2.4% |
| CC1(C#CC[N+]2(C)CCCCC2)CCC2C(O1)c1ccccc1OC2(C)C (centres undefined) | -2.1% |
| CC(=O)C1=C(O)C(=O)N(CC(=O)O)C1c1ccccc1Cl (centres undefined) | -3% |
| CCOC(=O)c1c(C)oc2cc(Br)c(OC(C)C(=O)OCC)cc12 (centres undefined) | -2.8% |
| CC(=O)N1CCN(c2ccc(OC[C@H]3CO[C@](Cn4ccnc4)(c4ccc(Cl)cc4Cl)O3)cc2)CC1 | -3.1% |
| CC[N+](C)(C)Cc1ccccc1Br | 0.6% |

| SMILES | inhibition |
| --- | --- |
| N/C(=N\OS(=O)(=O)c1ccc2ccccc2c1)c1cccnc1 | 0.2% |
| CC(C)CC(=O)N(Cc1ccc(F)cc1)C1CCS(=O)(=O)C1 (centres undefined) | -4% |
| CC1CCc2cc(F)cc3c(=O)c(C(=O)O)cn1c23 (centres undefined) | 3.5% |
| O=C(O)CC(O)C(=O)O (centres undefined) | 3.8% |
| Cc1c(NC(=O)c2cccs2)cccc1[N+](=O)[O-] | 5.7% |
| CCNC(=O)C(Cc1ccccc1)NC(=O)OCc1ccccc1 (centres undefined) | 5.5% |
| N#Cc1c2c(c(-c3ccccc3)[nH]c1=O)CCCC2 | 2.3% |
| NC[C@H]1O[C@H](O[C@H]2[C@H](O)[C@@H](O[C@H]3O[C@H](CO)[C@@H](O)[C@H](N)[C@H]3O)[C@H](N)C[C@@H]2N)[C@H](N)C[C@@H]1O | -1.8% |
| Cc1oncc1C(=O)Nc1ccc(C(F)(F)F)cc1 | 2.2% |
| Nc1ccc2[nH]ncc2c1 | 2.9% |
| O=C(O)CCCc1ccccc1 | -6.6% |
| Oc1[nH]c2ccccc2c1N=Nc1ccccc1 | 1.4% |
| N/C(=N\OC(=O)CCCOc1ccc(Cl)cc1Cl)c1ccccn1 | -0.4% |
| CC1(C)C(C=C(Cl)Cl)C1C(=O)N1CCN(Cc2ccccc2)CC1 (centres undefined) | -5.5% |
| COc1ccc(C2C(C(=O)c3ccco3)=C(O)C(=O)N2CC2CCCO2)cc1 (centres undefined) | -4.2% |
| O=C(Nc1cccc(Cl)c1)N1CCN2C(=O)c3ccccc3C12c1ccccc1 (centres undefined) | -4.4% |
| COc1cc(C(=O)Nc2ccc(N(C)C)cc2)c([N+](=O)[O-])cc1OC | -19.3% |
| Nc1ncnc2c1ncn2C1OC(CO)C(O)C1O (centres undefined) | 2% |
| CCOCC(=O)Nc1ccccc1C(=O)N1CCOCC1 | 6.3% |
